# “And” between values parts separate entries of the source, which are not always exact repeats. Equal values may be shown once. About 350 (0.27%) of roughly 130,000 compounds were called active. Cut-off read from the data, not from the text of the source: active = z-score below about -2 (passing the limit was not always enough); inactive = the rest. The sample as a whole holds a higher share of actives than the screen did. The source holds several records for some structures; these can differ, active in one and inactive in another.
# Test: PubChem AID 504770
# Conditions: E. coli YBA685 rctB-dependent plasmid, OD600 growth, 3 h; stronger effect = lower value
row,Structure (SMILES),z-score
1,Cc1nc2c3ccccc3n3c(CCCC(=O)NCc4ccccn4)nnc3n2n1,1.15 (inactive)
2,CC(=O)Oc1cccc2c1OC(C)(C)C2,1.6 (inactive)
3,CC(=O)Nc1ccc(N2C(=O)C=CC2=O)cc1,-2.5 (active)
4,Cc1c(OCC#N)ccc2c3c(c(=O)oc12)CCC3,-0.7 (inactive)
5,N#Cc1c(=O)c2nc(NCCc3ccccc3)ncc2n2c(=O)c3cc(Br)ccc3[nH]c12,-1.25 (inactive)
6,O=C1CCCC2=C1C(c1ccccn1)C1=C(CCCC1=O)O2,-2.45 (active)
7,C(=C\c1ccccc1)/CNCCCN1CCOCC1,-0.45 (inactive)
8,O=C1CC2(CCN(C(=O)Cc3ccccc3)CC2)Oc2ccccc21,2.85 (inactive)
9,CCOc1ccc(NCc2nc3ccccc3n2C)cc1,0.75 (inactive)
10,CNS(=O)(=O)c1ccc2[nH]c(=O)cc(C)c2c1,0.45 (inactive)
11,COc1ccc(-c2cc(C(=O)NCCCN3CCOCC3)no2)cc1,0.4 (inactive)
12,Cc1cc(C(=O)Oc2ccc(C(=O)c3ccc(F)cc3)cc2)on1,-0.2 (inactive)
13,CCSc1nnc(SCC(=O)c2ccc3[nH]c(=O)[nH]c3c2)s1,1.6 (inactive)
14,C=CCN(CC=C)C(=O)COc1ncnc2sccc12,-0.3 (inactive)
15,O=C(OCN1C(=O)c2ccccc2C1=O)c1ccccc1O,0.65 (inactive)
16,CCCCn1c2ccccc2c2nc3ccccc3nc21,0.05 (inactive)
17,O=C(O)C(Cc1ccccc1)Nc1ncnc2sc3c(c12)CCC3 (configuration not stated),0.65 (inactive)
18,Cc1cccc(NC2=NC3CS(=O)(=O)CC3S2)c1 (configuration not stated),-0.4 (inactive)
19,CCC(=O)N1CCc2cc(Br)cc(S(=O)(=O)NCCN3CCN(c4ccccc4F)CC3)c21,-0.85 (inactive)
20,CC(OC(=O)C1CCN(C(=O)c2ccc(Cl)cc2)CC1)C(=O)NC1CC1 (configuration not stated),1.3 (inactive)
21,O=C1NCCCCC1NC(=S)Nc1ccccc1 (configuration not stated),-0.25 (inactive)
22,O=C1c2ccc(-c3nc4ccc(Cl)cc4c(=O)o3)cc2C(=O)N1CC1CCCO1 (configuration not stated),-0.25 (inactive)
23,Cc1cc(C(=O)COC(=O)C2CC2C)c(C)n1-c1cccc(S(=O)(=O)N2CCOCC2)c1 (configuration not stated),-0.5 (inactive)
24,O=C1C=CC(=O)N1c1ccc(Br)cc1,0.05 (inactive)
25,CN(C(=O)Cn1nc(C(F)(F)F)c2c1CCC2)C1CCCCC1,-0.25 (inactive)
26,N#Cc1c(SCC(=O)C23CC4CC(CC(C4)C2)C3)sc2c(=O)[nH]c(=O)[nH]c12,-0.7 (inactive)

row,Structure (SMILES),z-score
1,CCc1ccc(C(=O)COC(=O)c2cccc(-n3cccc3)c2)s1,1.2 (inactive)
2,O=C(c1[nH]nc2c1CCc1ccccc1-2)N1CCCC1,-0.15 (inactive)
3,CCOc1ncccc1C(=O)Nc1ccc2c(c1)OCCO2,-0.25 (inactive)
4,CC1CC(C)CN(C(=O)COC(=O)c2cccnc2Nc2ccccc2F)C1 (configuration not stated),0.1 (inactive)
5,O=c1c(/C=N\O)coc2ccc(F)cc12,1.15 (inactive)
6,Clc1ccc2c(Sc3nncn3-c3ccccc3)ccnc2c1,0.2 (inactive)
7,S=C1SCN(CCN2CCOCC2)CN1Cc1ccccc1,-2.95 (active)
8,CN1/C(=C\C(=O)COC(=O)C(C)(C)C)C(C)(C)c2ccccc21,-0.4 (inactive)
9,O=C(COC(=O)/C=C/c1cn(-c2ccccc2)nc1-c1ccccc1)NC1CC1,-2.45 (inactive)
10,O=C(OCC(=O)N1CCCC1)c1ccccc1OCc1ccccc1Cl,0.2 (inactive)
11,COc1ccc(CNC(=O)COc2ncnc3ccccc23)cc1,0.2 (inactive)
12,Cc1nc(N)nc(CSc2ccc(Cl)cc2)n1,1.4 (inactive)
13,Cc1cnc(NC(=O)CSc2nc3sc4c(c3c(=O)n2C)CCCC4)s1,-1.2 (inactive)
14,CC(C)c1c(O)c2ccccc2[nH]c1=O,-0.4 (inactive)
15,Cc1ccc(C(=O)C(C)Sc2nnc3ccccn23)cc1 (configuration not stated),-0.05 (inactive)
16,O=C(NC1CCCC1)c1cc(-c2ccccc2)on1,0.55 (inactive)
17,CC1CC(C)CN(c2nc3ccccc3c(=O)n2-c2ccc(Cl)cc2)C1 (configuration not stated),-1.35 (inactive)
18,CCCCSc1nnc2c(=O)[nH]c(=O)[nH]c2n1,-1.6 (inactive)
19,Cc1cc(C)c(C)c(OCC(=O)N(Cc2nc(-c3ccccc3)no2)C2CCCCC2)c1,-0.5 (inactive)
20,CCCc1nc2c3ccccc3ncn2n1,-5.5 (active)
21,CC1(C)COC(Nc2ccc(Cl)c(Cl)c2)=N1,-0.6 (inactive)
22,CCc1nc2ccccc2n1CCO,0.6 (inactive)
23,O=C1NC(=Nc2ccc(O)cc2)S/C1=C\c1ccc(C(=O)O)cc1,-0.6 (inactive)
24,O=S1(=O)CC(S(=O)(=O)c2ccccc2)C(S(=O)(=O)c2ccccc2)C1 (configuration not stated),1.15 (inactive)
25,Cc1nnsc1C(=O)NC(=O)c1ccccc1O,0.45 (inactive)
26,CC(C)(C)c1ccc(CNCc2ccco2)cc1,0.35 (inactive)

row,Structure (SMILES),z-score
1,CCOC(=O)/C(=C(/C)N1CCCC1)P(=S)(N1CCOCC1)N1CCOCC1,-1.8 (inactive)
2,O=C(CC(NCc1ccco1)C(=O)O)Nc1cccc(C(F)(F)F)c1 (configuration not stated),1.45 (inactive)
3,O/N=C/c1cccc(Cl)c1,-0.05 (inactive)
4,Cn1[nH]c2nc3[nH]n(C)c(=O)c3c(-c3ccccc3)c2c1=O,0.65 (inactive)
5,C=CCNc1nc(OC)nc(OC)n1,0.15 (inactive)
6,COc1ccc(NC(=O)c2cc(F)cc3c2OCOC3)cc1,1.45 (inactive)
7,COc1cc(CNc2ccc3[nH]c(=O)[nH]c3c2)ccc1OCC(N)=O,1.6 (inactive)
8,Cc1ccc2oc(-c3ccccc3C)nc2c1,1.9 (inactive)
9,CSc1nc(=O)n(Cc2ccccn2)c2c1CCC2,-0.15 (inactive)
10,CCN(CC)S(=O)(=O)c1ccc(C(=O)NCCn2c(C)cc3ccccc32)cc1,0.65 (inactive)
11,CCC1(C)NC(=O)N(NC(=O)c2ccc(S(=O)(=O)N3CCCC3)cc2)C1=O (configuration not stated),0.95 (inactive)
12,CCOC(=O)c1c(NC(=O)c2cc3ccccc3o2)sc2c1CC(C)(C)OC2,1.4 (inactive)
13,CC(=O)Oc1cccc2c1C(=O)C=CC2=O,-6.5 (active)
14,O=C1CCc2cc(S(=O)(=O)NCC3CCCO3)cc3c2N1CC3 (configuration not stated),0.8 (inactive)
15,O=C(CSC1=NCCS1)Nc1cc(C(F)(F)F)ccc1Cl,-0.55 (inactive)
16,CCOc1ncccc1C(=O)OCC(=O)N1C(C)CCCC1C (configuration not stated),-5.9 (active)
17,Cc1ccc(Cn2c(=O)c3ccccc3n3c(SCC4CCCO4)nnc23)cc1 (configuration not stated),-0.7 (inactive)
18,CN(C)c1ccc(/C=N/S(=O)(=O)c2ccccc2)cc1,-1.15 (inactive)
19,O=c1[nH]nc2ccccn12,1 (inactive)
20,O=c1cc(O)nc2ccccn12,1.45 (inactive)
21,Cc1ccccc1C(CC(=O)O)N1Cc2ccccc2C1=O (configuration not stated),-0.8 (inactive)
22,N#CC(c1ccc(F)cc1)N1CCOCC1 (configuration not stated),-1.05 (inactive)
23,CCCc1cc(=O)oc2c1c(C)nn2C,0.15 (inactive)
24,CO/N=C(/C(=O)N[C@@H]1C(=O)N2C(C(=O)O)=C(CSc3nc(=O)c(O)nn3C)CS[C@H]12)c1csc(N)n1,-4.8 (active) and -2 (inactive)
25,O=C(Cn1c(=O)oc2cc(S(=O)(=O)NCc3ccccc3)ccc21)NC1CCCC1,2.3 (inactive)
26,COC(=O)C(C)N(C#N)c1nc(N(C)C)nc(N(C)C)n1 (configuration not stated),-0.3 (inactive)

row,Structure (SMILES),z-score
1,COc1ccc2oc(=O)c(C(=O)NC(C)(C)C)cc2c1,-0.45 (inactive)
2,Cn1cc(NC(=O)N2CCc3ccccc3C2)c2ccccc21,0.5 (inactive)
3,CC(C)N1CCC(=O)N(c2ccccc2Cl)C1=O,0.25 (inactive)
4,CCOc1ccc(N=C2CSC(=O)N2)cc1,-0.95 (inactive)
5,O=C(CSc1ccccn1)Nc1cc(C(F)(F)F)cc(C(F)(F)F)c1,-0.4 (inactive)
6,Cn1nc(SCC(=O)N2c3ccccc3CCc3ccccc32)sc1=S,-0.4 (inactive)
7,Cc1c(CCN)sc2nc(-c3ccc(Cl)cc3)nn12,0.25 (inactive)
8,COC(=O)c1cc2occc2n1Cc1ccc(C)cc1,0.3 (inactive)
9,O=C(CCn1c(=O)oc2ccccc21)Sc1ccc(C(F)(F)F)cc1,0.8 (inactive)
10,Cc1ccc(NNC(=O)C(C)(C)O)c(C)c1,-0.15 (inactive)
11,CC(=O)NCc1ccc(C(=O)COC(=O)c2cc(-c3ccccc3)nn2-c2ccccc2)o1,0.5 (inactive)
12,Cc1oc2cc(O)ccc2c(=O)c1-c1nc2ccccc2[nH]1,-0.6 (inactive)
13,O=C1CCC(C2CCC(=O)CC2)CC1,-0.55 (inactive)
14,CC(C)CNC(=O)c1cc(-c2ccc(Br)cc2)on1,-0.2 (inactive)
15,CCOC(=O)N1CCN(c2nc(-c3ccccc3)no2)CC1,0 (inactive)
16,CCN1CCN(c2ccc(NC(=O)[C@H](Cc3ccccc3)N3Cc4ccccc4C3=O)cc2)CC1,1.2 (inactive)
17,Cc1csc(=O)n1CC(=O)OCC(=O)c1ccc(Cl)s1,1.15 (inactive)
18,CC(=O)Nc1ccc(C(=O)N(C)Cc2cccc(F)c2)cc1,1.3 (inactive)
19,Cc1cc(/C=C2\C(=O)NC(=S)N(c3ccccc3F)C2=O)c(C)n1-c1ccc(Cl)c(C(=O)O)c1,-0.8 (inactive)
20,CN(C)[C@@H]1C(=O)C(C(N)=O)=C(O)[C@@]2(O)C(=O)C3=C(O)c4c(O)ccc(Cl)c4[C@@H](O)[C@H]3C[C@@H]12,-2.25 (active)
21,COc1ccc(C2CC(=O)C3=C(C2)NC(=O)CC3c2ccc3c(c2)OCO3)cc1 (configuration not stated),0.05 (inactive)
22,CCOC(=O)c1sc(-c2ccccc2)nc1CSc1nccn1C,1.15 (inactive)
23,COC(=O)c1sc(=S)n(-c2ccc(C)cc2)c1N,0.95 (inactive)
24,O=C(Nc1ccccc1)C1CCN(C(=O)c2cccs2)CC1,0.15 (inactive)

# From PubChem BioAssay AID504770 (ICCB-Longwood Screening Facility, Harvard Medical School, 2011)
